# PG9 Ab binder: PG9 antibody binding by small molecule; TR-FRET gp120-PG9 antibody binding; inhibition, % at 6.7 µM; actives 0.43% (n = 360,000); AID 624416; in the data active means inhibition above about 8.5%
# NR1D1 modulator: Rev-erb alpha (human) modulation. actives 0.79% (n = 370,000). P20393. activity, % at 10 µM. Rev-erbα–FITC-DNA binding, fluorescence polarization, 90 min;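 active means activity above about 14%, limit read from the data; passing the limit was not always enough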;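 further: 0% = DMSO wells with 35 nM protein and 100% = DMSO wells with 750 nM protein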
# EP2 modulator: EP2 receptor (human) modulation; EP2-expressing cells, cAMP HTRF FRET, PGE2 co-stimulation; induction, % at 25 µM; actives 0.83% (n = 260,000);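 active means compounds whose cAMP rise, as percent of the full-agonist control response, exceeds 60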;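 further: rat C6 glioma line stably carrying human EP2 under a CMV promoter; the protocol text gives 20 µM as final concentration; 100% = response of wells given 1 µM PGE2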
# Target sequence (P43116 whole entry, looked up): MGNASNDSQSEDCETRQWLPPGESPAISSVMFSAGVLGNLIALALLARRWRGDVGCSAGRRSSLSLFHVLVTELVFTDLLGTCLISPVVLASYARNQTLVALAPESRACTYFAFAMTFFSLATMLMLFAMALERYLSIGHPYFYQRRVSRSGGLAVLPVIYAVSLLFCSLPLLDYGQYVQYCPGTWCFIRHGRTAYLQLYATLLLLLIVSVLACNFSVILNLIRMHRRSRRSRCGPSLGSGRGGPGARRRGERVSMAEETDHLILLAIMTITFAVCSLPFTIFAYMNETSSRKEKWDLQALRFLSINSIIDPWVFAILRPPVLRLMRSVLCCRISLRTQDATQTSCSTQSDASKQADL
# SKN-1 inh: inhibitors of C. elegans SKN-1; C. elegans VP596 Pgst-4::GFP/RFP ratio, acrylamide-induced, 24 h; inhibition, % at 21.8 µM; actives 0.49% (n = 360,000); AID 624304;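 active means interference check ratio from 0.5 to 1.5 plus GFP to RFP signal ratio inhibition reaching or exceeding a fixed threshold, cut at about 30% in these data, passing the limit was not always enough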
# RAM inhibit: inhibitors of the yeast RAM network; S. cerevisiae dse1pr::URA3 reporter, 5-FOA growth OD615, 2 d; analog-sensitive cbk1-as2 kinase mutant strain; inhibition, % at 50 µM; actives 1.8% (n = 190,000); AID 868;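 active means inhibition above a set limit, 3 SD over mean compound inhibition, cut at about 8.4% in these data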;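 further: 0% = DMSO-only wells with no growth and 100% = 10 µM 1-NA-PP1 full growth; inhibition rescues growth on 5-FOA so higher OD means more RAM inhibition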
# PGE2 EP2 inh: EP2 receptor (human) inhibition; C6 glioma cells expressing human EP2, cAMP TR-FRET; cells stimulated with saturating PGE2; AID 1422; P43116; inhibition, % at 25 µM; actives 0.52% (n = 260,000);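 active means percent inhibition above 40 after rounding to a whole number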;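 further: rat C6 glioma host cells with rolipram phosphodiesterase inhibitor present; the protocol text gives 20 µM as final concentration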
# An asterisk follows results filed as active; . = no result shown. This is a sample that favours compounds with a hit; in the whole collection about 2.9% have one here.
SMILES,PG9 Ab binder,NR1D1 modulator,EP2 modulator,SKN-1 inh,RAM inhibit,PGE2 EP2 inh
COc1ccccc1NC(=O)N(Cc1ccco1)Cc1cc2cc(C)c(C)cc2[nH]c1=O,.,.,31.1,.,.,5.3
O=S1(=O)OC(c2ccc(O)cc2)(c2ccc(O)cc2)c2ccccc21,.,.,-32.3,.,.,95.7*
Cc1ccccc1CCN(Cc1cc2cc3c(cc2[nH]c1=O)OCO3)C(=O)c1cccs1,.,.,4.3,.,.,9.2
O=C(Nc1ccc(OC(F)F)c(Cl)c1)c1ccccn1,-0.2,-0.4,-42.6,58.5*,3.1,5.0
N#CCc1nn2c(-c3ccccc3)ccnc2c1C#N,1.1,0.9,.,43.2*,.,.
CCCCOCCCNC(=O)c1ccc(NC(C)=O)cc1,0.9,-1.0,11.8,4.7,9.3*,7.4
Cc1ccc(Cn2nc(C)c(NC(=O)c3cc4nc(-c5ccco5)cc(C(F)(F)F)n4n3)c2C)cc1,.,.,-123.5,.,.,19.9
COc1cc(/C=C2/SC(=S)N(Cc3ccccc3)C2=O)cc(Cl)c1O,-0.8,4.7,.,35.7*,.,.
COc1ccc2c(c1)C=C(CN(CCCn1ccnc1)Cc1ccc(C)o1)CO2,.,.,10.7,.,.,5.2
COc1ccc2c(c1)c(=O)c(C(=O)O)c(-c1ccc3c(c1)OCO3)n2C,-2.5,2.5,24.1,8.4,1.8,15.0
Cc1sc(NC(=O)CN2CCOCC2)c(C(=O)c2ccccc2Cl)c1C,.,.,53.5,.,.,13.7
CCc1sc(N(C(=O)Cc2ccccc2)c2ccc(F)cc2)nc1-c1ccccc1,1.7,-1.9,2.9,-4.5,9.1*,17.6
Cc1cc(O)c(-c2cc(O)c(C)cc2O)cc1O,-7.4,-3.5,-28.0,-0.4,.,134.1*
O=C(CSc1nnc(CNc2ccc(F)cc2)n1Cc1ccco1)NC1CC1,0.6,-1.6,-1.3,46.4*,1.9,7.5
Cc1cc(C)nc(N2CCCC(C(=O)NC(C)c3cccs3)C2)n1 (configuration not stated),.,.,18.4,.,.,12.0
N#Cc1nc(-c2ccccc2Cl)oc1N1CCCCC1,-0.7,0.4,63.1*,27.9,0.4,9.4
CNC(=O)C1CC(=O)N(CCc2ccccc2)C(=Nc2ccc(OC)cc2)S1 (configuration not stated),0.3,4.4,-7.7,-11.7,4.2,6.5
Cc1ccc2c(c1)nnn2C1CCN(S(=O)(=O)c2cccc(Cl)c2)CC1,.,.,-67.9,.,.,6.6
COC(=O)c1ccc(C2C(C(=O)OC(C)C)=C(N)OC3=C2C(=O)CC(C)(C)C3)cc1 (configuration not stated),.,.,65.5*,.,.,3.1
CCn1c(SCC(=O)Nc2ccc(NC(=O)c3ccc(Cl)cc3)cc2)nnc1-c1cccs1,.,.,11.7,.,.,13.8
CCOC(=O)NCc1ccc2c(c1)cc(C)n2C,2.5,3.6,8.8,52.5*,5.1,3.6
COc1ccc(/C=C2\CCCC3C2=NN(C(=O)CSc2ncn[nH]2)C3c2ccc(OC)cc2)cc1 (configuration not stated),-2.8,9.6,55.1,3.9,8.4*,4.9
CCOc1cc(/C=C2/C(=O)ON=C2C)ccc1OCc1ccc(F)cc1,-2.4,-8.5,-1.9,3.9,9.9*,11.0
S=c1[nH]nc(-c2ccco2)n1/N=C/c1cccc(Cl)c1Cl,-0.5,-2.5,60.6*,7.4,0.6,1.2
CC(C)c1ccc2c(c1)CC[C@@H]1[C@](C)(CN)CCC[C@@]21C,.,.,-5.5,.,.,89.9*
SMILES,PG9 Ab binder,NR1D1 modulator,EP2 modulator,SKN-1 inh,RAM inhibit,PGE2 EP2 inh
O=C(COc1ccc(Cl)cc1Cl)Nc1ccc(Cl)cn1,-0.8,1.9,13.5,1.9,5.1,17.9
Cc1sc2ncnc(N3CCC(C(=O)Nc4ccc(Cl)cc4Cl)CC3)c2c1C,1.5,6.0,.,8.9,.,.
CNC(=O)C1CC(=O)N(CCCc2ccccc2)C(=Nc2ccccc2)S1 (configuration not stated),1.0,-5.5,9.3,-15.9,9.0*,2.7
Cc1nn(Cc2ccc(C(=O)NCc3ccc(Cl)cc3Cl)o2)c(C)c1[N+](=O)[O-],.,.,-52.5,.,.,7.9
O=C(O)c1cnc2ccccc2n1,2.3,-4.6,-6.2,37.2*,1.1,8.9
CC(C)(C)NC(=O)CN(C(=O)CNC(=O)c1cccs1)c1cccc(F)c1,.,.,-2.6,.,.,8.7
Cc1cccc2sc(NC(=O)C3=NN(c4ccccc4)C(=O)CC3)nc12,-0.8,0.8,-11.1,10.1,10.6*,10.1
COc1cc(-c2nc3cnccn3c2NCc2ccc(F)cc2)ccc1O,.,.,-64.0,.,.,6.2

# High-throughput results as filed in PubChem.
